Test results reported in the supplement of paper PMC3334620.
In all, about 33,000 sequences were measured (“E-score (-0.5 to 0.5)”: median about -0.016, highest 2% from about 0.32 on). This excerpt belongs to a sample that is enriched for the highest values.

biological target: T1, Stp1 (UniProt B3LFK1); experiment: PBM E-score (8-mer binding enrichment) (E-score (-0.5 to 0.5)); higher = stronger / more preferred TF binding; conditions: protein concentration: 200 nM; construct: GST-full length
T1 sequence: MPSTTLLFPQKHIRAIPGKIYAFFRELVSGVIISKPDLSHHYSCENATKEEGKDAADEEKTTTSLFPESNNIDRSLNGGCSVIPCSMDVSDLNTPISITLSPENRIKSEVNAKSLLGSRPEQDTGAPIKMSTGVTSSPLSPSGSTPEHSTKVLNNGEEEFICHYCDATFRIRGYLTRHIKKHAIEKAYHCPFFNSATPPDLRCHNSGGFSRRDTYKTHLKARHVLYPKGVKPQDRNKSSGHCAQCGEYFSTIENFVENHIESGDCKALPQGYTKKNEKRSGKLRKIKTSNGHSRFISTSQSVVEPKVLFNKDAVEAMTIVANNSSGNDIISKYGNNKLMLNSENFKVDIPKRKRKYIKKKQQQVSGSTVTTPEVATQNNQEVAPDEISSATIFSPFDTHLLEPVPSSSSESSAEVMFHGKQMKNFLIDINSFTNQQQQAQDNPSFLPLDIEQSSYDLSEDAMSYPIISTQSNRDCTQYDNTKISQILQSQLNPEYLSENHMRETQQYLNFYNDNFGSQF
Procedure: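 Universal 'all 10-mer' protein binding microarrays (Agilent AMADID 015681) probed with GST-tagged S. cerevisiae TFs (full-length or DBD) made by in vitro transcription/translation (PURExpress), about 100-200 nM. Bound TF was detected with fluorescent anti-GST. Each ungapped 8-mer (which stands for itself and its reverse complement) is scored by the PBM enrichment score (E-score), a modified Wilcoxon-Mann-Whitney statistic from -0.5 to +0.5, computed with the Universal PBM Analysis Suite. Scale: above 0.35 generally sequence-specific binding.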

Sequence	PBM E-score
CACGCGGC	0.459
CTGGCACA	-0.187
AGACAACG	0.0214
ACCGTTTA	0.168
AATACGGG	-0.0327
AGGAGGAT	-0.107
TCATGGCA	-0.00249
AGGACGGA	-0.161
GGCCTCAC	-0.00507
ATGTCCTC	-0.113
GCTCTCGA	-0.144
ACACACTG	-0.0947
AAATTCCG	0.126
CGCACGCA	-0.00526
AACGGGGA	-0.0385
AAAGGCAA	0.263
ACAGGGCA	0.244
ACTGTCCT	-0.097
GTGCCTTA	0.367
AAGAGCCG	0.336
GATCCTAC	-0.1
GAGGCGAC	0.155
ATTTATTA	0.324
AGGGGGGG	-0.287
GCCGCTCA	0.381

Sequence	PBM E-score
ACCTATGG	-0.0452
CTGCGCTC	-0.214
CCCGTGCC	0.33
AGTTTATA	0.153
AAAGGGGG	-0.423
GCGCGCGC	0.396
CACCATTC	0.0105
GAAGGTGA	0.0707
AGCCGTGG	0.334
CAGACCCC	-0.381
CCGCCGAG	0.083
GCCGTCGA	0.278
AGGCCGTG	0.307
GTGCCTCA	0.365
CCGCCGCA	0.402
GGCCCGTA	-0.0728
CGTACGGC	0.482
GGCCGCCC	-0.0498
ATCTCCTA	-0.214
AACGCCGT	0.482
AGCGGCGC	0.452
GACAATGA	-0.247
ACCGGCTA	-0.0689
CTTTTCGA	0.174
AGAGGCGG	0.061

Sequence	PBM E-score
CAATAACC	0.0421
GGATGTGA	-0.084
ACCGTGCG	0.371
CAGTGTCA	0.0177
GTGGCATA	0.0347
CCGAGCCA	-0.0385
ATTGTGCA	0.162
AAGTGCCC	0.079
GTGCTGCA	0.0505
AGGTTGCC	-0.0941
TCGGCAGA	-0.0589
ATTCTACA	0.221
GCGGCAAA	0.383
CGCGCGCC	0.403
CCCAAATA	-0.153
CCGAGGCG	0.333
ACGCCGCT	0.423
CCAACAAG	0.00906
AGCAAGGC	0.29
GACGCCCC	-0.00392
GGATCTAC	-0.105
AAAAGCTC	-0.131
AACCCACT	0.00826
GAACGGCC	0.233
CCTTGCGC	0.138

Sequence	PBM E-score
AGCGCCGC	0.481
CTGTAGCC	0.041
GAAGCCGA	-0.0348
AGCGGCAC	0.457
AACTGAGC	-0.0352
GGGGGCAC	-0.266
CGATGCCC	0.0311
CGGCATCC	0.353
CATAGACA	0.0911
CCCGCAAC	0.097
CCATGGCA	0.0885
GACGGGGC	0.143
AACCCGCA	-0.00015
CAGCCACA	0.161
GGGCTAGA	-0.142
CTTATAAA	0.115
GTCACCTA	-0.204
CCCGCAGC	-0.123
GGGAGGCA	0.00612
CATCGCCC	-0.0878
AACGGCCT	0.151
AGACGGCA	0.449
GACTGCTC	-0.287
ACATAGTC	-0.0859
GCCACGGC	0.469

Sequence	PBM E-score
AGCACAAA	0.206
AGCTACTG	-0.229
CGAGGCGA	0.289
AAGCAGGG	-0.156
CCTAACAC	0.067
CCACGGCC	0.185
CGCGCGAC	0.12
CTGCACGC	-0.0205
CGGCCTTA	0.293
GGGCGCCC	0.255
GCATAGAA	0.133
GTTCAAAA	0.185
ACGCCTTC	0.204
AAAACAAA	0.128
GCCGGCGC	0.346
GAAGGCGA	0.129
CTATATTA	0.177
CCGAGCCG	0.334
CCAACTAG	-0.0642
CCTCGGCA	0.282
AGACCATC	-0.131
GGACTACC	-0.286
GGGCCGCA	0.285
AGGGCGAA	-0.0283
ACCGCGCA	0.0261

Sequence	PBM E-score
ACTACGGA	-0.0355
ATGGCGCC	0.34
CTGAGGTA	-0.0424
CGGCTTGC	0.37
CACCGCGC	0.166
CAATGCCC	0.136
TCAAAGAA	-0.0561
AGAGCCGA	0.225
GGCGCCCA	0.311
AACGCATG	-0.0148
AGCGCGGA	0.0636
ACGGATAC	0.249
ATGCGGTG	-0.103
ATCAGAGC	0.0942
ACCGTGTA	0.0338
GGCGCGCC	0.423
GCCGCGCA	0.476
AGCAGGCA	-0.0398
CGCGCGAG	0.239
CTTATGGA	-0.0787
CTAAGGGC	-0.224
AGATCCTG	-0.32
CCGGCGTA	0.0906
CAACGGAA	0.123
CGGGAGAA	-0.111

Sequence	PBM E-score
AGTTGAGG	-0.0375
AAGACGCC	0.321
AACGCCTC	0.225
TCTACCAA	-0.0725
ACGGCTCT	0.454
CGGCGACC	0.203
AGATGCCC	0.06
CCAAACGC	0.0617
CAAACGGA	0.236
CGTATAAC	0.217
GGGCGCCA	0.309
CAGCCGCA	0.215
GCAAGCTA	-0.0537
GCCGTTGA	0.383
GGGGACGA	-0.249
AGCCAGCA	-0.297
CACGCTAC	-0.0658
CAGTAGAG	-0.155
GCTGCCCC	-0.0352
ACATGCCC	-0.168
AACGGCGT	0.448
CGAGCCCA	-0.215
GCGCCTCC	0.293
TGCGCTAA	-0.0463
ACTTAGAA	0.0195

Sequence	PBM E-score
GAACTCCA	-0.0707
CTTGATGA	0.1
TAAGATTA	0.0404
AACTCTAA	-0.00844
AGCGCAAA	-0.0739
AAAACGGT	-0.0136
AGGGTCGC	0.0437
ACGGCACC	0.484
CATGCGGG	0.0548
CAGGGCGA	0.0902
ACGGCAGG	0.343
CGAGCTAG	-0.0273
AAAGGCAC	0.392
ACCCGTAC	0.0646
AATTGCCG	0.341
ATTGCCCG	-0.0444
CCGCACAG	0.201
AGGTGAGA	-0.0297
GCGCCACA	0.334
ACAGAGAA	-0.0516
AGATCCTC	-0.251
CAAGCGGA	-0.0234
AATGCGGT	-0.0107
ATAGGGAC	-0.211
GAAGCGCA	-0.0259

Sequence	PBM E-score
AGCACGAA	0.0412
ATGCCGTG	0.484
CTGGGGAC	-0.392
GGCATTAA	0.319
CCATGCCG	0.336
TCGCCGCA	0.448
GACGGCCA	-0.0395
CCCTTATA	-0.15
AGTGCCTA	0.21
AGACATTG	-0.194
GGGCGGAA	-0.0696
CTTTTAGA	0.0884
ATTGTGCC	0.322
ACAGGGCT	-0.0531
CGAGTCCG	0.128
CTCTGAAA	0.0291
AGCCGCCA	-0.122
AATCTACC	-0.0419
CGGCTCCA	0.425
AAAGGCGG	0.111
ACGGCCGC	0.406
